# Where “and” joins values, the source holds several entries; their conditions need not be identical. Equal entries are not always repeated. The panel holds about 83,000 compounds, 20% with a hit somewhere; the sample as a whole holds those more often.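 Plates (96-well) were seeded with cells, treated with compound at one concentration, and incubated for 48 hours before percent growth was determined.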 A number with no mark means an inactive call. Calls of active or inactive are those of the source. The calls were made as follows: active = growth percent below 10; inactive = the rest.
# System: MDA-MB-468 breast
# Assay: NCI-60 one-dose screen, 48 h (100 = growth as untreated, 0 = no growth, -100 = all killed)
# Details: 10 µM unless noted
row,Compound,growth
1,CCN1C(=O)N(CC)C2C1NN=c1s/c(=C3\C(=O)N(CC(C)C)c4ccccc43)c(=O)n12 (stereo not given),6% (active)
2,Cc1cc2nc3c4ccccc4n(CCN(C)C)c3nc2cc1C,-12.1% (active)
3,Cc1ccc(NC(=O)Nc2nc3ccc([N+](=O)[O-])cc3s2)cc1,-15.6% (active)
4,Nc1nc2ccc([C@@H]3Nc4ccc5[nH]ncc5c4[C@H]4[C@H]5CCC(C5)[C@H]43)cc2s1,-14.4% (active)
5,Nc1c(C(=O)Nc2cccc3ccccc23)sc2nc3c(cc12)COCC3,38.6%
6,CCOC(=O)N1CCc2c(sc3c2C(=O)N[C@H](c2ccc(OC)cc2)N3)C1,101%
7,Nc1c(C(=O)Nc2ccncc2)sc2nc3c(cc12)C(O)CCC3 (stereo not given),88.5%
8,COc1cc2cc(OC(C)=O)c3cc4c(cc3c2c(OC)c1OC)OCO4,96.4%
9,O=c1[nH]c(=S)c2c(n1CCCO)CCC2,106%
10,CCN1C(=S)N(CC)C2Nn3c(s/c(=C4\C(=O)N(C)c5ccccc54)c3=O)=NC21 (stereo not given),11.7%
11,COc1ccc2c(c1)C(C)Cc1c(Cl)nc(C)nc1N2C (stereo not given),25.8%
12,CC(=O)Nc1ccccc1-c1nc2ccccc2s1,93%
13,Clc1ccc(-c2csc(Nc3cccc(Nc4csc(-c5ccc(Cl)cc5)n4)c3)n2)cc1,77%
14,CSc1ccc2c(c1)c(CCN)c(C)n2Cc1ccc(Cl)c(Cl)c1,-67.1% (active)
15,O=C(Nc1cccc([N+](=O)[O-])c1)c1cc2ccccc2cc1O,-42.8% (active)
16,COc1ccc(-c2coc3c(CO)c(O)ccc3c2=O)cc1,82.9%
17,O=C(NCc1cccnc1)c1ccc([N+](=O)[O-])o1,69.5%
18,COc1cc(-c2nc(Nc3nc4ccccc4[nH]3)nc(N)c2C#N)cc(OC)c1OC,48.5%

row,Compound,growth
1,COc1ccc(-c2nc3sccn3c2-c2ccnc(NCCCNS(=O)(=O)c3ccc(C)cc3)n2)cc1,37.9%
2,Cc1cc(O)c2c(c1)C1OC(=O)CCCCCN1C1=C2C(=O)c2cccc(OC3CC(O)C(O)C(C)O3)c2C1=O (stereo not given),58.3%
3,CCOC(=O)c1cc2c(n1Cc1cccc(OC)c1)-c1oncc1CC2,-2.28% (active)
4,FC(F)(F)c1ccc2c(Nc3cccc(C4CC(c5ccccc5)=NN4c4ccc(Cl)cc4)c3)ccnc2c1 (stereo not given),47.4%
5,CC(=O)N1CC(Nc2ccc(OC(F)(F)F)cc2)=CC1=O,13.8%
6,Cc1cc(C)cc(Nc2nccc(-c3c(-c4ccc(F)cc4)ncn3C3CCNCC3)n2)c1,-29.9% (active)
7,CNC(=O)c1cccc(-c2ccc3c(N4CCOC[C@@H]4C)nc(N4CCOC[C@@H]4C)nc3n2)c1,-30.7% (active) and -22.8% (active)
8,C=CCN(CC=C)C(=O)[C@H](CC)[C@@H]1CC[C@@H](C)[C@@H]([C@H](C)[C@@H](O)[C@@H](C)C(=O)[C@H](CC)C2O[C@]3(C=C[C@@H](O)[C@]4(CC[C@@](C)([C@H]5CC[C@](O)(CC)[C@H](C)O5)O4)O3)[C@H](C)C[C@@H]2C)O1 (stereo not given in full),-19.1% (active)
9,CC[C@]12C=CCN3CC[C@]4(C(=C(C(=O)OC)C1)Nc1cc5c(cc14)[C@@H]1[C@H](O5)[C@@H](O)[C@@]4(CC)CC(C(=O)OC)=C5Nc6cc(OC)ccc6[C@@]56CCN1[C@@H]46)[C@@H]32,-36.8% (active)
10,Cc1cc(CC(=O)NCCO)n(CCO)c(=O)c1,113%
11,c1ccc2cc(C[n+]3ccn(CCCCCCCCCCCCn4cc[n+](Cc5ccc6ccccc6c5)c4)c3)ccc2c1,-81.7% (active)
12,C[C@]12CCc3nc(Nc4ccc(O)cc4)sc3C1=CC[C@@H]1[C@@H]2CC[C@]2(C)/C(=N/NC(N)=S)CC[C@@H]12,-58.2% (active)
13,CCOC(=O)c1c(Nc2ccccc2)nn2c(-c3ccc(OC)c(OC)c3)ccnc12,37.7%
14,O=C(NCCOCCOCCOCCNC(=O)c1cc2c(o1)C(=O)c1ccccc1C2=O)NC12CC3CC(CC(C3)C1)C2,-33.8% (active)
15,COc1ccc2c(c1)c(-c1nc(-c3cn(C)c4ncccc34)cs1)cn2CCN,16.1%
16,Cc1ccc(NC(=O)c2ccc(CN3CCN(C)CC3)cc2)cc1Nc1nc(-c2cccnc2)cs1,25.5%
17,OC(CBr)c1ccnc2ccccc12 (stereo not given),100%
